Bioassay records (PubChem BioAssay)
Only some compounds are listed: those with a hit (about 2.4% of all), similar ones and a draw of the others.
D2 PAM-1 = human D2 receptor positive allosteric modulation; P14416; DiscoveRx D2 beta-arrestin cells, luminescence, 90 min; 100% = 57 uM dopamine signal; potentiation, % (test concentration not listed); hit rate 0.23% among 360,000; in the data active means potentiation above about 50%
Target sequence (P14416 whole entry, looked up): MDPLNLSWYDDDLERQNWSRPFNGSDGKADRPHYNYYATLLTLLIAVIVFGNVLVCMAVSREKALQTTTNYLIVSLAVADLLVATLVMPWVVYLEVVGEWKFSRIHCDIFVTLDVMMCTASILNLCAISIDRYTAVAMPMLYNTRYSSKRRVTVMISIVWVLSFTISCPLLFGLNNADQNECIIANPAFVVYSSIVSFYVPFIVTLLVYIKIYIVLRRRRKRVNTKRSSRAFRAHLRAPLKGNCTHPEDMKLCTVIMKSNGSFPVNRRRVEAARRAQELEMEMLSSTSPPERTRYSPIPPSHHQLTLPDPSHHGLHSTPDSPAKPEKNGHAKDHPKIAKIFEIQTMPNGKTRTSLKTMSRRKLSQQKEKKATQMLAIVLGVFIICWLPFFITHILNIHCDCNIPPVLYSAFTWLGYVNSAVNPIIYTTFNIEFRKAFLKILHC
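PathHunter D2 cells, attached overnight at 37 deg C, received compound in DMSO plus dopamine at EC20 (50 nM final) for 90 min at 37 deg C. Beta-arrestin recruitment was read as luminescence after 1 h with detection reagent at ambient temperature.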
D2 antag = antagonists of human D2 dopamine receptor; P14416; HEK293 TREx D2 cells, calcium flux, dopamine EC80; inhibition, % at 10 µM; hit rate 2% among 340,000; AID 485344; in the data active means inhibition above about 30%; inactive means below that, where a call was filed; further: 0% is about no effect
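Overnight-induced (tetracycline, 30 C) HEK293 T-REx cells carrying force-coupled D2 receive a no-wash calcium dye, then compound, then EC80 dopamine at 180 s; signals are read kinetically throughout.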
D2 ag-1 = agonists of human D2 dopamine receptor (beta-arrestin). DiscoveRx PathHunter D2 beta-arrestin, luminescence, 90 min; 100% = 57 uM dopamine signal. hit rate 0.084% among 360,000. activation, % (concentration not given with the values). AID 624465; in the data active means activation above about 40%
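Agonist mode: compounds alone added to overnight-plated D2 PathHunter cells for 90 min at 37 C, with 57 uM final dopamine (EC100) defining full response. Beta-arrestin recruitment detected by chemiluminescent reagent, read after 1 h at ambient temperature.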
D2 ag-2 = activates the human D2 dopamine receptor. P14416. activation, % at 2 µM. AID 485358. HEK293 T-REx D2 cells, calcium flux agonist mode. hit rate 0.53% among 340,000;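 active means activation over 3 SD above normal in the single-dose calcium agonist read, cut at about 30% in these data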; further: 0% is about no effect
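In this primary screen, compounds producing a positive calcium signal within 180 s of addition to tetracycline-induced, force-coupled HEK293 Trex D2 cells are flagged; cells are dye-loaded with a no-wash calcium kit beforehand.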
D2 PAM-2 = D2 dopamine receptor (human) potentiation; HEK293 T-REx D2, calcium flux, EC20 dopamine potentiation; potentiation, % at 10 µM; hit rate 0.34% among 340,000; P14416;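 active means potentiation over 3 SD above the plate norm, cut at about 30% in these data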; further: 0% is about no effect
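Tetracycline-induced HEK293 T-REx cells force-coupled to calcium signalling expressed D2; compounds were pin-added after a 10 s baseline, read kinetically 180 s, then an EC20 dopamine challenge followed with a further 180 s calcium read.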
D3 arrestin ag = activates human D3 dopamine receptor beta-arrestin recruitment; AID 720506; shares compounds with D2 ag-2; Potency, µM (highest dose often 76.9 µM), for the others: at the highest dose activation, usual class: activators; hit rate 4% among 2,300; DiscoveRx D3 beta-arrestin cells, luminescence, 90 min;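 further: potency means the concentration at half of the fitted maximal effect; 100% = dopamine control response; nearly all actives have a fitted effect of over 70% in size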
D2 ag-3 = activates human D2 dopamine receptor in D3 counterscreen. DiscoveRx PathHunter D2 beta-arrestin, luminescence, 90 min; response scale: percent relative to full dopamine signal. AID 720507. Potency, µM (highest dose often 76.9 µM), for inactives: at the top dose activation, hits mostly activators. shares compounds with D2 ag-2. hit rate 5.9% among 2,300; further: potency means the concentration at half of the fitted maximal effect; % of control where 0% means no effect; nearly all actives have a fitted effect of over 70% in size
An asterisk follows results filed as active; / = not tested or not shown. Unless noted, the call rests on the fitted dose curve; in most records, active means well fitted activation curve with a large enough effect; inconclusive means small, poorly fitted or top-dose-only effect; inactive means flat fitted curve, though single readings scatter.

SMILES	D2 PAM-1	D2 antag	D2 ag-1	D2 ag-2	D2 PAM-2	D3 arrestin ag	D2 ag-3
CC(=O)OC1(c2ccccc2)CCN(C2CCCCC2)CC1C (configuration not stated)	-3	53*	8	67*	-20	12%	18%
Cc1ccc(N2C(=O)NC(=O)/C(=C\C=C\c3ccco3)C2=O)cc1	-3	/	0	/	0	/	/
CCc1nc(SC)ncc1C(=O)Nc1ccc(Cl)cc1C(=O)c1ccccc1	/	/	/	-1	/	/	/
COc1ccc(-n2c(/C=C/c3cccc(F)c3)nc3ccccc3c2=O)cc1Cl	/	/	/	0	7	/	/
O=C1CC(c2c(F)cccc2Cl)c2c(c3ccccc3oc2=O)O1 (configuration not stated)	/	/	/	0	-2	/	/
Cc1cccc(N2C(=O)NC(=O)/C(=C\C=C\c3ccco3)C2=O)c1	-9	14	1	10	3	-25%	-4%
